In PubChem BioAssay (NCATS):
Records with an inconclusive call do not appear. Active and inactive are the calls of the source. The call rests on the fitted dose curve; in most records, active means well fitted inhibition curve with a large enough effect; inconclusive means small, poorly fitted or top-dose-only effect; inactive means flat fitted curve, though single readings scatter.

tested on: AA1029; assay: qHTS profiling for inhibitors of Plasmodium falciparum proliferation (AID 504749); further: nearly all actives have a fitted effect of over 60% in size; settings: P. falciparum in erythrocytes, SYBR Green DNA, 72 h; series mostly up to 28.7 µM
In short: (§1)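 SYBR Green fluorescence (ex 485 nm, em 535 nm) reports parasite DNA after 72 h compound exposure of infected red cells at 0.3% parasitemia, 2.5% hematocrit; signal normalized to 0.29 uM artemisinin and vehicle wells.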
Potency means the concentration at half of the fitted maximal effect.

Row | Structure (SMILES) | Potency
1 | CC(NCCC(c1ccccc1)c1ccccc1)c1ccccc1 (stereo not given) | 12.6 µM (active)
2 | O=S(=O)(O)c1ccc2nc(-c3ccccc3)[nH]c2c1 | inactive
3 | CCCCCCCCCCCCCCCC[N+](C)(C)Cc1ccccc1 | 3.16 µM (active)
4 | CCCCCCCCCCCCCC[N+](C)(C)C | 4.47 µM (active)
5 | Nc1c2ccccc2nc2ccccc12 | 7.08 µM (active)
6 | CN1CCCN(C(c2ccccc2)c2ccc(Cl)cc2)CC1 (stereo not given) | 7.94 µM (active)
7 | O=C(Nc1ccc(Cl)cc1)Nc1ccc(Cl)c(Cl)c1 | 5.62 µM (active)
8 | CCCCCCCCCCCCCCCC[n+]1ccccc1 | 5.01 µM (active)
9 | CN1CCC(Nc2ncc3ncnc(Nc4ccc(F)c(Cl)c4)c3n2)CC1 | 10 µM (active)
10 | Nc1ncnc2nc[nH]c12 | inactive

tested on: AS120; assay: as above; settings: P. falciparum in erythrocytes, SYBR Green DNA, 72 h; series mostly up to 28.7 µM
In short: as §1

Row | Structure (SMILES) | Potency
11 | CC(NCCC(c1ccccc1)c1ccccc1)c1ccccc1 (stereo not given) | 11.2 µM (active)
12 | O=S(=O)(O)c1ccc2nc(-c3ccccc3)[nH]c2c1 | inactive
13 | CCCCCCCCCCCCCCCC[N+](C)(C)Cc1ccccc1 | 1 µM (active)
14 | CCCCCCCCCCCCCC[N+](C)(C)C | 5.62 µM (active)
15 | Nc1c2ccccc2nc2ccccc12 | 12.6 µM (active)
16 | CN1CCCN(C(c2ccccc2)c2ccc(Cl)cc2)CC1 (stereo not given) | 11.2 µM (active)
17 | O=C(Nc1ccc(Cl)cc1)Nc1ccc(Cl)c(Cl)c1 | 2.24 µM (active)
18 | CCCCCCCCCCCCCCCC[n+]1ccccc1 | 7.94 µM (active)
19 | O=[N+]([O-])c1ccc(O)c2ncccc12 | 10 µM (active)
20 | Nc1ncnc2nc[nH]c12 | inactive

tested on: ATS189; assay: as above; settings: P. falciparum in erythrocytes, SYBR Green DNA, 72 h; series mostly up to 28.7 µM
In short: as §1

Row | Structure (SMILES) | Potency
21 | O=S(=O)(O)c1ccc2nc(-c3ccccc3)[nH]c2c1 | inactive
22 | CCCCCCCCCCCCCCCC[N+](C)(C)Cc1ccccc1 | 3.55 µM (active)
23 | CCCCCCCCCCCCCC[N+](C)(C)C | 5.62 µM (active)
24 | Nc1c2ccccc2nc2ccccc12 | 7.08 µM (active)
25 | CN1CCCN(C(c2ccccc2)c2ccc(Cl)cc2)CC1 (stereo not given) | 10 µM (active)
26 | O=C(Nc1ccc(Cl)cc1)Nc1ccc(Cl)c(Cl)c1 | 3.16 µM (active)
27 | CCCCCCCCCCCCCCCC[n+]1ccccc1 | 6.31 µM (active)
28 | Nc1ncnc2nc[nH]c12 | inactive

tested on: ATS95; assay: as above; settings: P. falciparum in erythrocytes, SYBR Green DNA, 72 h; series mostly up to 28.7 µM
In short: as §1

Row | Structure (SMILES) | Potency
29 | CC(NCCC(c1ccccc1)c1ccccc1)c1ccccc1 (stereo not given) | 11.2 µM (active)
30 | O=S(=O)(O)c1ccc2nc(-c3ccccc3)[nH]c2c1 | inactive
31 | CCCCCCCCCCCCCCCC[N+](C)(C)Cc1ccccc1 | 3.55 µM (active)
32 | CCCCCCCCCCCCCC[N+](C)(C)C | 7.08 µM (active)
33 | Nc1c2ccccc2nc2ccccc12 | 11.2 µM (active)
34 | CN1CCCN(C(c2ccccc2)c2ccc(Cl)cc2)CC1 (stereo not given) | 11.2 µM (active)
35 | O=C(Nc1ccc(Cl)cc1)Nc1ccc(Cl)c(Cl)c1 | 3.16 µM (active)
36 | CCCCCCCCCCCCCCCC[n+]1ccccc1 | 7.94 µM (active)
37 | Nc1ncnc2nc[nH]c12 | inactive

tested on: C2A; assay: as above; settings: P. falciparum in erythrocytes, SYBR Green DNA, 72 h; series mostly up to 28.7 µM
In short: as §1

Row | Structure (SMILES) | Potency
38 | CC(NCCC(c1ccccc1)c1ccccc1)c1ccccc1 (stereo not given) | 10 µM (active)
39 | O=S(=O)(O)c1ccc2nc(-c3ccccc3)[nH]c2c1 | inactive
40 | CCCCCCCCCCCCCCCC[N+](C)(C)Cc1ccccc1 | 10 µM (active)
41 | CCCCCCCCCCCCCC[N+](C)(C)C | 3.98 µM (active)
42 | CN1CCCN(C(c2ccccc2)c2ccc(Cl)cc2)CC1 (stereo not given) | 11.2 µM (active)
43 | O=C(Nc1ccc(Cl)cc1)Nc1ccc(Cl)c(Cl)c1 | 3.16 µM (active)
44 | CCCCCCCCCCCCCCCC[n+]1ccccc1 | 4.47 µM (active)
45 | CN1CCC(Nc2ncc3ncnc(Nc4ccc(F)c(Cl)c4)c3n2)CC1 | 11.2 µM (active)
46 | O=[N+]([O-])c1ccc(O)c2ncccc12 | 12.6 µM (active)
47 | Nc1ncnc2nc[nH]c12 | inactive

tested on: CP185; assay: as above; settings: P. falciparum in erythrocytes, SYBR Green DNA, 72 h; series mostly up to 28.7 µM
In short: as §1

Row | Structure (SMILES) | Potency
48 | CC(NCCC(c1ccccc1)c1ccccc1)c1ccccc1 (stereo not given) | 8.91 µM (active)
49 | O=S(=O)(O)c1ccc2nc(-c3ccccc3)[nH]c2c1 | inactive
50 | CCCCCCCCCCCCCCCC[N+](C)(C)Cc1ccccc1 | 0.501 µM (active)
51 | CCCCCCCCCCCCCC[N+](C)(C)C | 5.62 µM (active)
52 | Nc1c2ccccc2nc2ccccc12 | 8.91 µM (active)
53 | O=C(Nc1ccc(Cl)cc1)Nc1ccc(Cl)c(Cl)c1 | 2.51 µM (active)
54 | CCCCCCCCCCCCCCCC[n+]1ccccc1 | 7.94 µM (active)
55 | Nc1ncnc2nc[nH]c12 | inactive
